# Assay outcomes from PubChem.
# Sm TGR inh: S. mansoni TGR enzyme inhibition; Q962Y6; purified TGR, DTNB reduction, TNB absorbance 405 nm; Potency, µM (doses to about 114 µM), for the others: at the top dose activity change, negative = inhibition, hits mostly inhibitors; 3% of 360,000 active; AID 485364; note: % is set by controls: 0 for no effect and ±100 for the full control effect; nearly all actives have a fitted effect of over 60% in size
#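 First, TGR (20 nM dispensed) and NADPH were mixed with compound. Second, a 15 min room-temperature incubation followed. Third, further NADPH and then DTNB were added to start the reaction. Finally, TNB absorbance was monitored kinetically.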
# NS1 inh: influenza NS1 inhibition; AID 2326; Potency, µM (doses to about 46.1 µM), for the others: top-dose activity, positive = more growth; 0.4% of 270,000 active; calls by dose curve; note: actives are rising curves; nearly all actives have a fitted effect of over 50% in size
#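 Growth recovery, yeast-based: influenza A NS1 expressed in S. cerevisiae causes slow growth, and suppressors are detected by OD600. The parent strain without NS1 is used as positive control.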
# AMA1 RON2 block: disrupts binding of P. falciparum AMA1 to RON2. AlphaScreen AMA1-biotinylated RON2 peptide binding. Potency, µM (doses to about 58.2 µM), for inactives: top-dose activity change, negative = inhibition, usual class: inhibitors. 0.2% of 360,000 active;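 note: 0% = vehicle wells and -100% = peptide control; nearly all actives have a fitted effect of over 45% in size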
#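 AMA1 (3D7) with his tag at 25 nM final met compounds first, then biotinylated RON2 peptide at 25 nM; detection used donor plus acceptor beads, 10 µg/mL apiece, read by AlphaScreen after 30 min at room temperature.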
# Pf growth 48h: P. falciparum growth inhibition at 48 hours (one generation) | Potency, µM (top dose mostly 28.7 µM), for inactives: at the top dose activity change, negative = inhibition, usual class: inhibitors | P. falciparum luciferase growth in erythrocytes, 48 h | 5.9% of 310,000 active; note: % is set by controls: 0 for no effect and ±100 for the full control effect
#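 Luciferase-expressing parasites in RBCs, 2% Hct / 0.1% parasitemia final; RPMI 1640 + 0.5% Albumax; 37 C, 5% CO2, one generation; luminescence read-out, lower signal = inhibition.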
# Pf growth 96h: inhibits malaria parasite growth, 96 h; P. falciparum luciferase reporter growth, 96 h; Potency, µM (series often up to 28.7 µM), for inactives: at the highest dose activity change, negative = inhibition, most hits filed as inhibitors; 6.9% of 320,000 active; AID 504834; note: % is set by controls: 0 for no effect and ±100 for the full control effect
#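 P. falciparum expressing integrated firefly luciferase, in erythrocytes at 2% hematocrit, 0.05% parasitemia, incubated with compounds 96 h at 37 C, 5% CO2. Growth inhibition read as loss of luminescence; two-generation exposure targets delayed-death apicoplast inhibitors.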
# Starred values were filed as active, the others as inactive; ? = inconclusive; . = no result shown; [ ] = remark or other dose. Compounds with a hit are over-represented: about 11% of the library has one in this group of screens. Unless noted, calls come from the whole dose curve; as a rule, active = well fitted curve in the direction sought with a large enough effect; inconclusive = small, poorly fitted or top-dose-only effect, or another doubt; inactive = no such curve, though single readings can be large; an effect the other way counts as inactive or inconclusive. Potency is the fitted concentration of half-maximal effect.
SMILES,Sm TGR inh,NS1 inh,AMA1 RON2 block,Pf growth 48h,Pf growth 96h
COC(=O)/C(=C(/F)Sc1cc(C)c(O)c(C)c1)C(F)(F)F,?,-36%,7%,9.3µM*,.
CCCOc1ccc(NC(=O)Cc2ccc(S(=O)(=O)N3CCOCC3)s2)cc1OCCC,0%,.,-18%,?,?
OCCN(CO)CO,.,-4%,.,.,.
CCCC(=O)NC1CCCc2c1cnn2-c1ccc(C)c(C)c1 (stereo not given),-5%,-18%,1%,7%,3.3µM*
Cc1cccc(C(=O)Nc2nnc(C3=COCCO3)o2)c1,-16%,-2%,49%,-11%,?
Cc1ccc2c(Br)cc(Br)c(O)c2n1,.,.,.,12µM*,6.7µM*
O=c1c2ccccc2nc(/C=C/c2ccc([N+](=O)[O-])o2)n1CCCO,18µM*,-117%,2%,?,2.6µM*
CCCOc1cccc(C(=O)Nc2ccc(-c3nc4ccccc4o3)cc2)c1,-9%,.,.,.,.
CC(C)(C)CN1C(N)=NC[C@@H]1Cc1ccc(O)cc1,15%,0%,-15%,?,?
Nc1ccccc1-c1nnc(SCc2ccccc2Cl)[nH]c1=O,-2%,-71%,2%,?,.
N[C@@H](Cc1cc(I)c(O)c(I)c1)C(=O)O,-1%,2%,-10%,4%,0%
CCCOC(=O)c1c(N)sc2c1CCC2,?,-1%,-3%,-3%,?
CC1CCN(C(=O)c2ccc(NS(=O)(=O)c3ccc4[nH]c(=O)[nH]c4c3)cc2)CC1,-2%,.,2%,9%,-3%
O=C(c1ccncc1)N1CCc2ccccc2C1,1%,1%,-3%,30%,0%
NC(N)=N/N=C/c1cn(-c2ccccc2)nc1-c1cccs1,1%,.,-10%,2.6µM*,0.52µM*
CC(C)[C@@H](C(=O)NCC1CCCO1)N1C(=O)N2CCc3c([nH]c4ccccc34)[C@@]2(C)C1=O (stereo not given in full),-12%,3%,-3%,?,-64%
Cc1ccc(C(=O)/C=C/c2cc(Br)cc(Br)c2O)o1,1.6µM*,-58%,-25%,8%,14%
O=C1[C@H]2[C@@H](c3ccc(Cl)cc3)N3C(=O)N(c4cccc(Cl)c4)C(=O)[C@@]3(Cc3ccccc3)[C@H]2C(=O)N1C1CCCCC1,6%,.,-3%,2.1µM*,5.9µM*
Cc1ccc(N2C(=O)N3[C@H](c4ccc(F)cc4)[C@@H]4C(=O)N(C5CCCCC5)C(=O)[C@@H]4[C@]3(Cc3ccccc3)C2=O)cc1,-13%,12%,1%,0%,12µM*
Cc1cc(-c2nc3ncccc3o2)ccc1NC(=S)NC(=O)c1ccco1,.,-3%,14%,-16%,0%
CCC(C)(C)NC(=O)C(c1ccc(O)cc1)N(CCOC)C(=O)CCC(=O)Nc1nccs1 (stereo not given),-10%,-77%,3%,2.9µM*,21%
Cc1ccc(C(=O)Nc2cccnc2)cc1C,.,.,-5%,.,.
CCOC(=O)c1cccc(NS(=O)(=O)c2c(C)[nH]c(C)c2C(=O)N2CCCC2)c1,-14%,-4%,-9%,3%,?
O=S(=O)(c1ccc(NC(=S)NC2CCCC2)cc1)N1CCCC1,-23%,1%,27%,-23%,4%[5.75 µM]
Cc1cccc(CCNC(=O)C2CCCN(S(=O)(=O)c3cccc4nsnc34)C2)c1 (stereo not given),2%,-15%,-10%,?,35%
SMILES,Sm TGR inh,NS1 inh,AMA1 RON2 block,Pf growth 48h,Pf growth 96h
CC(C)(C)c1nn(-c2ccccc2)c2[nH]c(=O)c(CNCc3ccc4c(c3)OCO4)cc12,0%,-10%,24%,.,0.33µM*
O=C(NO)c1ccc(C(=O)N(C2CCCCC2)C2CCCCC2)cc1,0%,-99%,46%,3.3µM*,6%
CC(=O)Nc1ccc(S(=O)(=O)NCC(=O)OCC(=O)NNC(=O)c2ccccc2)cc1,46%,.,40%,8%,0%
O=C1[C@H]2[C@@H](c3ccc(F)cc3)N3C(=O)N(c4cccc(Br)c4)C(=O)[C@@]3(Cc3ccccc3)[C@H]2C(=O)N1C1CCCCC1,4%,.,-1%,4.1µM*,?
COCCCNC(=O)Cn1c(=O)n(-c2cccc(C)c2)c(=O)c2c3c(sc21)CN(C(C)=O)CC3,0%,.,.,.,.
O=C(CSCc1ccc(Cl)cc1)NCCSCc1ccco1,28µM*,.,3%,1%,?
Nc1c(N(Cc2ccco2)C(=O)COc2ccccc2Cl)c(=O)[nH]c(=O)n1Cc1ccccc1,50µM*,.,-7%,?,-20%
Cc1ccc(NC(=O)CCN2C(=O)c3ccccc3C2=O)cc1,0%,-12%,-1%,3%,12µM*
COc1ccc(-c2nc(CS(=O)CC(=O)NCCC3=CCCCC3)c(C)o2)cc1 (stereo not given),40µM*,-42%,0%,.,?
Clc1ccc(-n2cccc2CN2CCc3c([nH]c4ccccc34)C2c2ccccn2)nc1 (stereo not given),?,2%,19%,9.3µM*,10µM*
Nc1cccc(Nc2ncnc3ccccc23)c1,4%,3%,0%,-3%,-21%
CCOc1ccc(-n2nc(C(=O)N3CCN(CC)CC3)c3ccccc3c2=O)cc1,-21%,-2%,3%,4.1µM*,?
Cc1cc(/C=N/NC(=O)c2cccc(F)c2)c(C)n1-c1ccccc1,-3%,.,61%,219%,?
Cc1ncc(CO)c(/C=N/Nc2ccc(C(F)(F)F)cn2)c1O,4%,3%,-17%,?,2.3µM*
Cc1scc(C(=O)N/N=C/c2ccc([N+](=O)[O-])o2)c1C,-29%,-21%,.,4.1µM*,1.7µM*
Cc1ccc(N2C(=O)NC(=O)/C(=C\c3ccc([N+](=O)[O-])o3)C2=O)cc1,8.9µM*,.,.,-4%,-19%
COc1ccc(NC(=O)N2CCCC2C(=O)NC2CCCC2)cc1 (stereo not given),11%,6%,3%,-2%,5%
Nc1nc2ccc(C(=O)N3CCCCC3)cc2s1,21%,3%,20%,12%,4.1µM*
COc1cc2nc(NCc3ccccc3Cl)n3nc(-c4cccnc4)nc3c2cc1OC,-7%,.,.,.,.
NC(=O)COC(=O)c1cc(-c2ccco2)nc2ccccc12,3.2µM*,-3%,-23%,15%,40%
Cc1nc2ccc(NC(=O)c3cccc(S(=O)(=O)N(C)c4ccccc4)c3)cc2s1,0%,4%,-18%,?,8.3µM*
Cc1c(CNC2CCC(C)CC2)c(C(=O)O)c(C)n1Cc1ccccc1F (stereo not given),-6%,.,.,.,.
Cn1cccc1Cc1nnc(SCC(=O)Nc2cccc(F)c2)n1CCc1ccccc1,-18%,?,-7%,?,-8%
CC(=O)Oc1ccc(N2C(=O)C3C4C=CC(O4)C3C2=O)cc1 (stereo not given),7.1µM*,-33%,1%,-5%,10%
